Legend:
Experiment in all cases: DAPPL (digital affinity profiling via proximity ligation, sequencing); 10 mM Tris-HCl pH 7.5, 50 mM NaCl, 1 mM DTT, 4% glycerol, room temperature, 30 min; GST-TFs on glutathione beads, 16-mer random dsDNA library, 0.1% formaldehyde crosslink after washing; high values mean tight binding
FEV = molecular target: T1, FEV (Homo sapiens, UniProt Q99581 1-238); conditions: protein: recombinant; tags: N-terminal GST; dsDNA, one strand shown
T1 sequence: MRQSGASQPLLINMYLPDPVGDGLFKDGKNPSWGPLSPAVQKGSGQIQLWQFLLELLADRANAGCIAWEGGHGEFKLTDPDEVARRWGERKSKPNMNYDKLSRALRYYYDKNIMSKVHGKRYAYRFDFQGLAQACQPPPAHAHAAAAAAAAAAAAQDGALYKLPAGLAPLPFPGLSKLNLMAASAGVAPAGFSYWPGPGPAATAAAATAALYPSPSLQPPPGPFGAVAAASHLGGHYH
In short: (§1)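 Binding signal is defined as a hexamer's read frequency for one factor over its frequency for the tag-only sample. To obtain reads, GST-fused human transcription factors were expressed in yeast, captured on glutathione beads, barcoded with DNA and pooled with that sample. Pools met 200 nmole of a 16-mer random double-stranded DNA library in Tris/NaCl/DTT/glycerol buffer for 30 min at room temperature before washing, 0.1% formaldehyde crosslinking, proximity ligation (BsaI/T4 ligase, 1 h, 37 °C), PCR and Illumina NextSeq500 sequencing.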

ETV5 = ETV5 (Homo sapiens, UniProt P41161 1-510); conditions: protein: recombinant; tags: N-terminal GST; dsDNA, one strand shown
Sequence of ETV5 (P41161 whole entry): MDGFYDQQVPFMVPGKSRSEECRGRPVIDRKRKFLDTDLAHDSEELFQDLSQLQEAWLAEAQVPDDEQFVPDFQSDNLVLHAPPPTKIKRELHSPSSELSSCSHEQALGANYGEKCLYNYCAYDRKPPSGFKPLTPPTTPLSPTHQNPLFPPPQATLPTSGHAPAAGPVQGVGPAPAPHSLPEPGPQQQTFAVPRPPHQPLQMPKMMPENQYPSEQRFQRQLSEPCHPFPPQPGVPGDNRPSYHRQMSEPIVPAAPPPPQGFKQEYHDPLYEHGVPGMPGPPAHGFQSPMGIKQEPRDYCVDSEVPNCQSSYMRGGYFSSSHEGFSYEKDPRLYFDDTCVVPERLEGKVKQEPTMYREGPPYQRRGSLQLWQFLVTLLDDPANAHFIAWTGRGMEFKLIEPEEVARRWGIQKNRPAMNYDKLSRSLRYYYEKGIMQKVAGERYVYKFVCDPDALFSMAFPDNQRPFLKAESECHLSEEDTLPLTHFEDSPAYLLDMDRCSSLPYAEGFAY
In short: as §1

HSF1 = HSF1 (Homo sapiens, UniProt Q00613 1-529); conditions: protein: recombinant; tags: N-terminal GST; chain copies: 3; dsDNA, one strand shown
Sequence of HSF1 (Q00613 whole entry): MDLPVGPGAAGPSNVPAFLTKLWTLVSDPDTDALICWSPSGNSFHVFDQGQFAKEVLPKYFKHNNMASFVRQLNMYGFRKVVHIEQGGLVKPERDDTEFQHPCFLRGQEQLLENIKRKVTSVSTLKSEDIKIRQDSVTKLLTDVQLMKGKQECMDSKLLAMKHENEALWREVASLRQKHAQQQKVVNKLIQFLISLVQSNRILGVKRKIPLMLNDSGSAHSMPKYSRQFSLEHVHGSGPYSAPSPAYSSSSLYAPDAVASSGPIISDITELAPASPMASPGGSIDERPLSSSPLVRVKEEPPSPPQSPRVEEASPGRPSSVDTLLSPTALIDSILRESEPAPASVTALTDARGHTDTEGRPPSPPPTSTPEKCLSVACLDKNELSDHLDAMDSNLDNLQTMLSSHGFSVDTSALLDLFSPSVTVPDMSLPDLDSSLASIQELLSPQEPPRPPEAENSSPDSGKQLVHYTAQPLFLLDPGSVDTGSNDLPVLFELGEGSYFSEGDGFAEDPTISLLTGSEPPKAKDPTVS
In short: as §1

SPIC = molecular target: T2, SPIC (Homo sapiens, UniProt Q8N5J4 1-248); conditions: protein: recombinant; tags: N-terminal GST; dsDNA, one strand shown
T2 sequence: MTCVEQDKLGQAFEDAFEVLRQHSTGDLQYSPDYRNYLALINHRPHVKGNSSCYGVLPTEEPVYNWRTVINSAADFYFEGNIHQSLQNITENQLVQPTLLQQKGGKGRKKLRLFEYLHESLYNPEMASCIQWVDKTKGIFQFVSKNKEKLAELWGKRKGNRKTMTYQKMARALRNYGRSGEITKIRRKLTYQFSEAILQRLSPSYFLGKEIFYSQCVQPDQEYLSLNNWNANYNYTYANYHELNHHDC
In short: as §1

ELF4 = ELF4 (Homo sapiens, UniProt Q99607 1-663); conditions: protein: recombinant; tags: N-terminal GST; dsDNA, one strand shown
Sequence of ELF4 (Q99607 whole entry): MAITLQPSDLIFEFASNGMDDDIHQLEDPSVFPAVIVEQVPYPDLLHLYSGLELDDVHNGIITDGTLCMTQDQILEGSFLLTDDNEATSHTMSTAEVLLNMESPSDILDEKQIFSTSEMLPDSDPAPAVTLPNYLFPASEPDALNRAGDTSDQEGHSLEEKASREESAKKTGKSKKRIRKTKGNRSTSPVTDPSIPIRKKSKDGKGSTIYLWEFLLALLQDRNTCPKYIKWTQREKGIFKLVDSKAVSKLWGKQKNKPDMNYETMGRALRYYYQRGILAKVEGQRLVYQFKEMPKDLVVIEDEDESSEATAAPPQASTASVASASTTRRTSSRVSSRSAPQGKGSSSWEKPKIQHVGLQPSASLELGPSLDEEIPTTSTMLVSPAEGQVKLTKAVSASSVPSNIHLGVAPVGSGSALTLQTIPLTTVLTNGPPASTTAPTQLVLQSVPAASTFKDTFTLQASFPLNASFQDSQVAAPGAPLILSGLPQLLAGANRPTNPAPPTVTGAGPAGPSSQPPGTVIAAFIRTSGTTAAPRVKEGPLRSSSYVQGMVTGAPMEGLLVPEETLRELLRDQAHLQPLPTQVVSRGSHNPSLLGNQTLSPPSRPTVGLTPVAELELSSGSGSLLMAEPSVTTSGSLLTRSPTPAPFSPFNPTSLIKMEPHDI
In short: as §1

ELK4 = molecular target: T3, ELK4 (Homo sapiens, UniProt P28324-2 1-405); conditions: protein: recombinant; tags: N-terminal GST; dsDNA, one strand shown
T3 sequence: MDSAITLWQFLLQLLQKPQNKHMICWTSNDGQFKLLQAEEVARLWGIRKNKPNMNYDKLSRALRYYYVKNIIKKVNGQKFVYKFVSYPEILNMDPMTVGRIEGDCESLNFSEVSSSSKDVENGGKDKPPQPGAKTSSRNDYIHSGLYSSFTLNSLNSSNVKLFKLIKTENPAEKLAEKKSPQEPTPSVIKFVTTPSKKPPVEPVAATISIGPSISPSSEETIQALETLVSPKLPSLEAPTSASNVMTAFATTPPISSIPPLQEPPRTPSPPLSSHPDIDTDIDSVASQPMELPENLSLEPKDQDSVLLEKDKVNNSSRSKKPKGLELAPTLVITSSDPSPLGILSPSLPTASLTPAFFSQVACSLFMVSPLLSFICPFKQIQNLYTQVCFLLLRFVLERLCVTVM
In short: as §1

ETV2 = molecular target: T4, ETV2 (Homo sapiens, UniProt O00321 1-342); conditions: protein: recombinant; tags: N-terminal GST; dsDNA, one strand shown
T4 sequence: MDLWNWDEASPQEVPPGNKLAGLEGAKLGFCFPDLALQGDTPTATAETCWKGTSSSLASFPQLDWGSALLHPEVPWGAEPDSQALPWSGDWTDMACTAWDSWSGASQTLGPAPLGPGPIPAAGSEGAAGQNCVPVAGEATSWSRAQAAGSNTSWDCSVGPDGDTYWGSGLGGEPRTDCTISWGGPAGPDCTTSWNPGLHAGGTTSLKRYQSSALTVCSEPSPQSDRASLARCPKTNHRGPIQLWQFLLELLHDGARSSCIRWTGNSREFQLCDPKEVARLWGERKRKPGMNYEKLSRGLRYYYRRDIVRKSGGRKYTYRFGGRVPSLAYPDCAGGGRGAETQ
In short: as §1

ELF3 = molecular target: T5, ELF3 (Homo sapiens, UniProt P78545 1-371); conditions: protein: recombinant; tags: N-terminal GST; dsDNA, one strand shown
T5 sequence: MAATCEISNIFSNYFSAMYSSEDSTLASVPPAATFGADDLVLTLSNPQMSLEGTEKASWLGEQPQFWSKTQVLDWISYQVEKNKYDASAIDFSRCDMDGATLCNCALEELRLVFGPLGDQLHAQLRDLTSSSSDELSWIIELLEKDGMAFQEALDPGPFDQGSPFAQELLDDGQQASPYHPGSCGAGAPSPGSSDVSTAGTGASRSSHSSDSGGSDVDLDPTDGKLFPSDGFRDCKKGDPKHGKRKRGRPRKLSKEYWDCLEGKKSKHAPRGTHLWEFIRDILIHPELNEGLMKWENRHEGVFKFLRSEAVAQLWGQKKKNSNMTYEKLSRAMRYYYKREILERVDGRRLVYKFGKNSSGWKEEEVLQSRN
In short: as §1

CRX = CRX (Homo sapiens, UniProt O43186 1-299); conditions: protein: recombinant; tags: N-terminal GST; dsDNA, one strand shown
Sequence of CRX (O43186 whole entry): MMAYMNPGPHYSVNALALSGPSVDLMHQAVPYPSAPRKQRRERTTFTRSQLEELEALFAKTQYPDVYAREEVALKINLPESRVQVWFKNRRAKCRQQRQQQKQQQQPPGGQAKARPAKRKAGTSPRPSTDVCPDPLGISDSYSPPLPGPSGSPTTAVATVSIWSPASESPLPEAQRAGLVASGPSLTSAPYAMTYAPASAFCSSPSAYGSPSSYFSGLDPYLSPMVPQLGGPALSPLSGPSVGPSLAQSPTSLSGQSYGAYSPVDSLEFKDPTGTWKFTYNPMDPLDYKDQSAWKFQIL
In short: as §1

ETV1 = ETV1 (Homo sapiens, UniProt P50549 1-477); conditions: protein: recombinant; tags: N-terminal GST; dsDNA, one strand shown
Sequence of ETV1 (P50549 whole entry): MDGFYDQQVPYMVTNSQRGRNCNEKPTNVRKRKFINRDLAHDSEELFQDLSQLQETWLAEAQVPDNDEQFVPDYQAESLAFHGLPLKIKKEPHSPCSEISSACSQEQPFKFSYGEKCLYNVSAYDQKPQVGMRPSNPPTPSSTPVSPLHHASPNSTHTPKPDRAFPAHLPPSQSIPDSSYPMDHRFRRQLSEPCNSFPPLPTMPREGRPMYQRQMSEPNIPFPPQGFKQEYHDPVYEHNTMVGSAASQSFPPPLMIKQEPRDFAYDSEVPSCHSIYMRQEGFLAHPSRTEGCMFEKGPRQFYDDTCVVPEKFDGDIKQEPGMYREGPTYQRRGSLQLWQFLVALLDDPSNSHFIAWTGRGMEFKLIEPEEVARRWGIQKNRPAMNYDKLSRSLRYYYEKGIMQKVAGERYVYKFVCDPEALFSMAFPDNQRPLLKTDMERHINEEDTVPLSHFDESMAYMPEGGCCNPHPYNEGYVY
In short: as §1

ERF = molecular target: T6, ERF (Homo sapiens, UniProt P50548 1-548); conditions: protein: recombinant; tags: N-terminal GST; dsDNA, one strand shown
T6 sequence: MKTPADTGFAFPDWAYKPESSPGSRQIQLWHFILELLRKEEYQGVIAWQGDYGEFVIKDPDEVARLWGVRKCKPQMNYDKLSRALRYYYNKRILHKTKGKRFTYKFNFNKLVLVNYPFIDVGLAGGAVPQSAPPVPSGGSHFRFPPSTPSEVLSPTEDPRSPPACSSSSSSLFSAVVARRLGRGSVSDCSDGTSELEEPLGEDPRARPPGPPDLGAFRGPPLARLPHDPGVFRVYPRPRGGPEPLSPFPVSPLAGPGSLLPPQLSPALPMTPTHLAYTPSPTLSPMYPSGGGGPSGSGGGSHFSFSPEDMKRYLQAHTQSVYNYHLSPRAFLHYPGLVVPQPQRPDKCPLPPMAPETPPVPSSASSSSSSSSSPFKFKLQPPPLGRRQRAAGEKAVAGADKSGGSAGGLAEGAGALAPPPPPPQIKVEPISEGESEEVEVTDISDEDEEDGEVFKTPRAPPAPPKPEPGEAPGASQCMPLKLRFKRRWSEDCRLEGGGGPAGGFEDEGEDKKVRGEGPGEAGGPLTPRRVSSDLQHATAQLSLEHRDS
In short: as §1

ETV3L = molecular target: T7, ETV3L (Homo sapiens, UniProt Q6ZN32 1-361); conditions: protein: recombinant; tags: N-terminal GST; dsDNA, one strand shown
T7 sequence: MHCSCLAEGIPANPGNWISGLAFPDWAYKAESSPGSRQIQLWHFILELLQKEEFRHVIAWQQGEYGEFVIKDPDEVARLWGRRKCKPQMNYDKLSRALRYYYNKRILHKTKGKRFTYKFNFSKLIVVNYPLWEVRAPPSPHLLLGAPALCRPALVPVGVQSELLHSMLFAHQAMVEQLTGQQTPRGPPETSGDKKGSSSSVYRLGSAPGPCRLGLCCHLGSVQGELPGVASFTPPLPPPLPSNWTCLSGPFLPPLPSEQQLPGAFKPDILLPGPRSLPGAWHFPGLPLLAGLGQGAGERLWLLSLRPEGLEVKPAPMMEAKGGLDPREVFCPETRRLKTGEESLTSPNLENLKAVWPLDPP
In short: as §1

ETS2 = molecular target: T8, ETS2 (Homo sapiens, UniProt P15036 1-469); conditions: protein: recombinant; tags: N-terminal GST; dsDNA, one strand shown
T8 sequence: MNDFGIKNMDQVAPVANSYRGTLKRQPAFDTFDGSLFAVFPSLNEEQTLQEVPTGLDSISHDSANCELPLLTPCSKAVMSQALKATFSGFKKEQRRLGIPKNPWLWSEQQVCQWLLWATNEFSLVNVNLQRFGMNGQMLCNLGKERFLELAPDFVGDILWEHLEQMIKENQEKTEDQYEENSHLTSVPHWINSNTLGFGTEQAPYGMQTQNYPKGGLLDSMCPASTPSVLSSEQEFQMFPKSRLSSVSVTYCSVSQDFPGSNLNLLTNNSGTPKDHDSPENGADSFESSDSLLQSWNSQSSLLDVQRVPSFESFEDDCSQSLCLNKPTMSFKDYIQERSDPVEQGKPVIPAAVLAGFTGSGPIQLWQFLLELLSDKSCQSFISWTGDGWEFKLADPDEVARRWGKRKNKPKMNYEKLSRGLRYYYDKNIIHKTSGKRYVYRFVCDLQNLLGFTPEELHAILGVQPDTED
In short: as §1

SPDEF = molecular target: T9, SPDEF (Homo sapiens, UniProt O95238 1-335); conditions: protein: recombinant; tags: N-terminal GST; dsDNA, one strand shown
T9 sequence: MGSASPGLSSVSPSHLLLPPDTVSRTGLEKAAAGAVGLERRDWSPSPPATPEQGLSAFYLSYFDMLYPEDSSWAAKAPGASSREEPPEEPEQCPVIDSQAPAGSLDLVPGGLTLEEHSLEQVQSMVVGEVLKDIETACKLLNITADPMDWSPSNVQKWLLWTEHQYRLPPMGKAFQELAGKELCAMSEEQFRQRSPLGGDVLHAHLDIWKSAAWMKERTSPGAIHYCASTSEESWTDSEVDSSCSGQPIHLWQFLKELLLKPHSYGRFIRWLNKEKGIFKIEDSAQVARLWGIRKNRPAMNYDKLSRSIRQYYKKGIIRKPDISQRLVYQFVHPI
In short: as §1

ETV7 = molecular target: T10, ETV7 (Homo sapiens, UniProt Q9Y603 1-341); conditions: protein: recombinant; tags: N-terminal GST; dsDNA, one strand shown
T10 sequence: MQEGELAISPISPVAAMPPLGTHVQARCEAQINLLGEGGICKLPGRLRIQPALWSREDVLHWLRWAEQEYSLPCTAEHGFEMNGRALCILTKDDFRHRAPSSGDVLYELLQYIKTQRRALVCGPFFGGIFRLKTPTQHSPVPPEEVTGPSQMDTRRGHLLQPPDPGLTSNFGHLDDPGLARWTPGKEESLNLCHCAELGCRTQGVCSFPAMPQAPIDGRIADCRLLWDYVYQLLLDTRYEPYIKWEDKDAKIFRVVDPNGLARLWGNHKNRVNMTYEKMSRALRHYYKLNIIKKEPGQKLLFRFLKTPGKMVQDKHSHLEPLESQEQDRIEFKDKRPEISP
In short: as §1

ELF5 = molecular target: T11, ELF5 (Homo sapiens, UniProt Q9UKW6-2 1-255); conditions: protein: recombinant; tags: N-terminal GST; dsDNA, one strand shown
T11 sequence: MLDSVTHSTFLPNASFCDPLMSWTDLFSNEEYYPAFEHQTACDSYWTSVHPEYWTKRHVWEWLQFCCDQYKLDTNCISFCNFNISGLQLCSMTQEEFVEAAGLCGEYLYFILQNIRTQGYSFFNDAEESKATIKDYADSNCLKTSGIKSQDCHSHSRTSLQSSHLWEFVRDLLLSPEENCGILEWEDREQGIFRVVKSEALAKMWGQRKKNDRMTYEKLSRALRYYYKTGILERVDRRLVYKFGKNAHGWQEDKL
In short: as §1

ETV3 = molecular target: T12, ETV3 (Homo sapiens, UniProt P41162-2 1-143); conditions: protein: recombinant; tags: N-terminal GST; dsDNA, one strand shown
T12 sequence: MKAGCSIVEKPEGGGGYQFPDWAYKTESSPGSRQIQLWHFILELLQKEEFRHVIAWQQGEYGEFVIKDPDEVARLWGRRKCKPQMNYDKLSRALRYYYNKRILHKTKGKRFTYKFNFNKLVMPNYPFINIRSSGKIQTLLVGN
In short: as §1

ETV6 = ETV6 (Homo sapiens, UniProt P41212 1-452); conditions: protein: recombinant; tags: N-terminal GST; dsDNA, one strand shown
Sequence of ETV6 (P41212 whole entry): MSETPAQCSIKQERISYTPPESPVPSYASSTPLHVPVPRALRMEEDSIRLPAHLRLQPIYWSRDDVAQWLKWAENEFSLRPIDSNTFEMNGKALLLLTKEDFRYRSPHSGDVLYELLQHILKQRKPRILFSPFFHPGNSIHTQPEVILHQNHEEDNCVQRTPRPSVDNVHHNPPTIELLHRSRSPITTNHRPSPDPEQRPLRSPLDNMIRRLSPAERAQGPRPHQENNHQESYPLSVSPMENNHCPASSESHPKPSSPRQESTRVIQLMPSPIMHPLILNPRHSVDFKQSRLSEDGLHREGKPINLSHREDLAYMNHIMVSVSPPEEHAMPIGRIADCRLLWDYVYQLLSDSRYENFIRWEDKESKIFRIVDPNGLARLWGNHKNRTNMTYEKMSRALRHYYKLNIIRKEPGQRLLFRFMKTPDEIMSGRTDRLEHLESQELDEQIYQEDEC
In short: as §1

For CCTCCG, the binding signal (FEV) was 1.45 fold enrichment (6-mer frequency, TF over GST control), the binding signal (ETV5) was 1.34 fold enrichment (6-mer frequency, TF over GST control) and the binding signal (HSF1) was 1.01 fold enrichment (6-mer frequency, TF over GST control). The binding signal (SPIC) was 1.62 fold enrichment (6-mer frequency, TF over GST control), the binding signal (ELF4) was 1.38 fold enrichment (6-mer frequency, TF over GST control) and the binding signal (ELK4) was 1.36 fold enrichment (6-mer frequency, TF over GST control). The binding signal (ETV2) was 1.33 fold enrichment (6-mer frequency, TF over GST control), the binding signal (ELF3) was 1.32 fold enrichment (6-mer frequency, TF over GST control) and the binding signal (CRX) was 1.07 fold enrichment (6-mer frequency, TF over GST control). For the same sequence, the binding signal (ETV1) was 1.4 fold enrichment (6-mer frequency, TF over GST control), the binding signal (ERF) was 1.41 fold enrichment (6-mer frequency, TF over GST control) and the binding signal (ETV3L) was 1.65 fold enrichment (6-mer frequency, TF over GST control). The binding signal (ETS2) was 1.31 fold enrichment (6-mer frequency, TF over GST control), the binding signal (SPDEF) was 1.36 fold enrichment (6-mer frequency, TF over GST control) and the binding signal (ETV7) was 1.2 fold enrichment (6-mer frequency, TF over GST control). For the same sequence, the binding signal (ELF5) was 1.35 fold enrichment (6-mer frequency, TF over GST control), the binding signal (ETV3) was 1.3 fold enrichment (6-mer frequency, TF over GST control) and the binding signal (ETV6) was 1.31 fold enrichment (6-mer frequency, TF over GST control).
